Results taken from PubChem BioAssay AID1508625 (Wald Lab, School of Medicine, Case Western Reserve …, 2021).

Test: enhancers of NK cell killing of ovarian tumor cells, primary screen, imaging, OVCAR3, primary NK cells, calcein-AM imaging (AID 1508625);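 further: compound given to NK cells 16 h before adding targets at 1.5 to 1 ratio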
Settings: OVCAR3 lysis by primary NK cells, at 5 µM; z-score: measured here: robust Z-score, single-point normalisation

Row | SMILES | corrected activity, negative = more killing | z-score
1 | Cc1ccc(C)c(Cn2cccc2C#N)c1 | -4.01% | -1.08
2 | CCOC(=O)C1=C(N)OC2=C(C(=O)CC(C)(C)C2)C1c1ccc(O)cc1 (stereo unspecified) | -4.12% | -1.28
3 | Cc1oc(-c2cccc(Br)c2)nc1CN1CCC(C(=O)NC(C)CCc2ccccc2)CC1 (stereo unspecified) | -7.41% | -2
4 | COc1ccc(OC)c(-n2c(=S)[nH]c3cc(C(=O)Nc4ccc5c(c4)CCC5)ccc3c2=O)c1 | -3.65% | -1.16
5 | COCCCNC(=O)C1c2ccccc2C(=O)N(C)C1c1cccs1 (stereo unspecified) | -4.54% | -1.13
6 | COc1ccc(NC(=O)CN(C)S(=O)(=O)c2cccs2)cc1OC | -4.46% | -1.26
7 | CCOC(=O)c1ccc(NC(=O)C2CCN(C(=O)c3cccs3)CC2)cc1 | -6.67% | -2.48
8 | COc1ccc(OC)c(C2NC(=S)NC(C)=C2C(=O)Nc2ccccc2)c1 (stereo unspecified) | -2.97% | -0.92
